In the library only some 1.1% were active in any assay of this set; here they are far more common.
MOR-DOR ag: agonists of human mu-delta opioid receptor heterodimerization; actives 0.3% (n = 340,000); P35372+P41143; cells, OPRM1-OPRD1 heterodimerization, luminescence; AID 504326; activation, % at 9.3 µM; in the data active = activation above about 18%;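 also: 0% = vehicle-treated cells and 100% = reference agonist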
HTR5A inv ctr: counter-screen for OPRM1-OPRD1 inverse agonists: human HTR5A inverse agonism; HTR5A cell line, luminescence; inhibition, % at 9.3 µM; actives 0.083% (n = 340,000); in the data active = inhibition mostly above about 23%, no sharp cut-off; inactive = mostly below about 18%;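 also: 0% = cells with DMSO and 100% = no-cell wells with DMSO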
Target sequence (P47898 whole entry, looked up): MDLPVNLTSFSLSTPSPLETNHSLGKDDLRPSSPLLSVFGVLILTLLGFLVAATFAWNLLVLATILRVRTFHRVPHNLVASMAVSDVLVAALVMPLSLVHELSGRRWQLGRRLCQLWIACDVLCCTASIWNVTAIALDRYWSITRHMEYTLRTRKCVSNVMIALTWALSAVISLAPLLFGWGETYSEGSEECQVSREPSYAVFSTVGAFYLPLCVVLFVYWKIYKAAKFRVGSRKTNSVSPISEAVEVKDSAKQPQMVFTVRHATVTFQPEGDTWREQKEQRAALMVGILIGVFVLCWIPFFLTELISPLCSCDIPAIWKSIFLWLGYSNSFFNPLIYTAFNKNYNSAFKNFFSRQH
OPRM1-OPRD1 inv: inverse agonist of human OPRM1-OPRD1 heterodimerization | cell-based MOR-DOR heterodimer luminescence, inverse agonism | inhibition, % at 9.3 µM | actives 0.21% (n = 340,000) | AID 504357; in the data active = inhibition above about 22%, passing the limit was not always enough;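 also: 0% = cells with DMSO and 100% = wells without cells with DMSO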
HTR5A ag: HTR5A agonism, opioid heterodimer counter-screen | P47898 | HTR5A agonist assay, luminescence, cell-based | activation, % at 9.3 µM | actives 0.61% (n = 340,000) | AID 504692; in the data active = activation mostly above about 9.5%, no sharp cut-off; inactive = mostly below about 7.6%;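 also: 0% = cells with vehicle only and 100% = reference agonist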
Numbers without * were called inactive.

SMILES	MOR-DOR ag	HTR5A inv ctr	OPRM1-OPRD1 inv	HTR5A ag
Cn1cc(S(=O)(=O)Nc2cccc3ccccc23)c(=O)n(C)c1=O	-2.1	6.8	11.3	1.7
O=C(CC1C[C@H](C(=O)N2CCOCC2)[C@@]2(CCC3CCCC3)c3[nH]c4ccccc4c3CCN2C1=O)NCCC1=CCCCC1 (stereo partly drawn)	-3.1	6.9	14.5	-2.0
CC(C)c1nnc(NC(=O)CSc2nnc(NC(=O)c3c(F)cccc3F)s2)s1	-2.0	4.1	10.0	-2.1
CC1CC(C)CN(C(=O)Cn2ncc3c([nH]c4ccccc43)c2=O)C1 (stereo not drawn)	-0.9	10.6	4.8	-2.8
CCCN(CC(=O)Nc1ccccc1C)C(=O)c1ccc(C(=O)c2ccccc2)cc1	1.8	-20.5	-11.6	6.8
O=C(COC(=O)c1cn(-c2ccccc2)nc1-c1ccc(F)cc1)Nc1ncc(Cl)cc1Cl	0.4	-1.3	-1.9	4.4
Cc1cccc(NC(=S)N(Cc2ccc(Br)cc2)Cc2ccc(C(=O)O)cc2)c1	-2.3	8.1	12.8	-2.9
CCn1nc(C)c(CCC(=O)O)c1C	-0.4	8.7	2.3	-3.2
CN1CCc2c(sc(NC(=O)Cc3ccccc3)c2C(N)=O)C1	-0.9	-35.8	5.6	11.8
Cc1ccc(OCC(O)Cn2c(=N)n(Cc3ccccc3)c3ccccc32)cc1 (stereo not drawn)	2.8	4.4	-12.8	11.6*
Cc1oc2c(CN3CCCC3)c(O)ccc2c(=O)c1Oc1ccccc1Br	-1.5	16.0	8.1	-1.2
CCOC(=O)N1CCC(NC(=O)CSCc2nc(-c3ccc(OC)cc3)oc2C)CC1	-3.0	-15.6	15.2	11.2*
CC1(C)Cc2c(c(N3CCOCC3)nc3snc(NC(=O)c4ccccc4)c23)CO1	1.5	-34.2	-8.7	11.9*
Cc1occc1-c1nnc(SCC(=O)Nc2ccccc2)n1C	-1.7	-4.2	8.2	-1.7
N=c1n(Cc2ccccc2)c2ccccc2n1CC(O)COc1ccc(Cl)cc1Cl (stereo not drawn)	30.6*	-80.0	-173.0	30.6*
CCn1cc([N+](=O)[O-])c(C(=O)N2CCN(C(=O)c3ccco3)CC2)n1	-1.2	25.8	5.4	13.9*
COc1ccc(S(=O)(=O)NCC(c2ccc3c(c2)OCO3)N2CCN(c3ccccc3)CC2)cc1 (stereo not drawn)	0.8	-13.1	-4.9	4.3
CCc1ccccc1NC(=O)Cn1nc(C(F)(F)F)c2c1CCC2	1.1	10.8	-6.1	-8.9
O=C(N/N=C/C1C(c2ccccc2)C1(Cl)Cl)c1cccc(Br)c1 (stereo not drawn)	-0.8	-6.8	4.7	11.1*
N#Cc1c(N)nc2c(c1N)CC(CCl)O2 (stereo not drawn)	-1.6	-14.3	9.3	5.3
O=C(CN(C(=O)c1csnn1)c1cccc(F)c1)NCc1ccc2c(c1)OCO2	-1.6	7.8	9.1	-3.2
CC(=O)n1cc(N(C(=O)CCl)c2ccc([N+](=O)[O-])cc2)c2ccccc21	19.8*	-3.9	-101.4	27.4*
CCCSc1nsc(NC(=O)c2cccnc2OCC)n1	0.2	4.6	-1.1	4.6
CC(C)[C@H](NC(=O)OC(C)(C)C)c1nnc(S(=O)(=O)Cc2c(F)cccc2Cl)o1	0.0	-38.0	-0.2	1.1
O=C(Nn1cnnc1)c1ccc(F)cc1	-4.2	0.1	18.9	0.0
SMILES	MOR-DOR ag	HTR5A inv ctr	OPRM1-OPRD1 inv	HTR5A ag
Cc1cccc(C)c1NC(=O)CNC(=O)C(Cc1ccccc1)NC(=O)c1ccccc1 (stereo not drawn)	-0.5	-46.2	2.7	12.6*
CCOC(=O)C1=C(C)N(C)C(=S)NC1c1cccc(Cl)c1Cl (stereo not drawn)	0.3	-27.3	-2.3	10.2*
CC(=O)N(C)c1ccc(NC(=S)Nc2cccc3ccccc23)cc1	7.0	-24.0	-36.0	14.2*
COc1ccc2[nH]cc(CCNC(=O)c3ccc4ccccc4n3)c2c1	-0.8	-51.8	3.9	13.7*
C=CCn1c(NCc2c[nH]c3ccccc23)nc2ccccc21	-0.5	-6.0	3.2	-1.9
COC(=O)CCCC1=CC2=CC(=O)C(C)(OC(=O)c3cccs3)C(=O)C2=CN1CCCCO (stereo not drawn)	3.6	-22.9	-19.9	12.3*
CC(NC(=O)C(C)N1CCN(Cc2ccccc2)CC1)c1ccc(F)cc1 (stereo not drawn)	1.4	11.0	-7.3	-1.2
O=C(Cc1ccccc1[N+](=O)[O-])N1CCN(c2ccccc2F)CC1	-1.6	-24.8	9.2	7.3
O=C(c1ccccc1F)N1C(=O)c2cccc3cccc1c23	2.5	-38.4	-13.2	12.2*
O=C(CCC(=O)OCC(=O)c1ccc(Br)cc1)NC1CCCCC1	-3.1	-10.9	16.6	2.1
Cc1cc(=O)[nH]c(SCC(=O)Nc2ccc(Br)cn2)n1	2.0	-34.8	-11.3	13.0*
Oc1ccc(CNc2ccccc2)c2cccnc12	1.7	-15.7	-9.1	2.6
COc1cc(C=Nc2cccc([N+](=O)[O-])c2C)ccc1OC(C)=O	-1.8	-16.7	7.9	-4.0
CCOC(=O)c1c(-c2ccc(C)o2)csc1NC(=O)COC(=O)c1cccs1	-1.1	10.3	6.4	10.5*
N#CCC(=O)Nc1ccc(C(=O)OCC(=O)C23CC4CC(CC(C4)C2)C3)cc1	1.9	-19.4	-10.4	0.5
O=C1C(Nc2ccccc2)=CC(c2ccc(O)cc2)N1c1ccccc1 (stereo not drawn)	-2.6	-0.3	13.9	12.5*
c1ccc(-c2csc(Nc3ncccn3)n2)cc1	4.0	1.5	-20.4	5.2
C=C(C)CN(CC)C(=O)CN1C(=O)NC2(CCCc3ccccc32)C1=O (stereo not drawn)	-1.0	-6.0	5.3	-2.3
CCN(C(=O)c1cccs1)c1nc(-c2ccc(OC)cc2)cs1	-1.6	10.3	8.6	-3.7
Cc1cc(OCC(=O)Nc2ccncc2)cc(C)c1Br	4.0	-1.0	-23.6	12.6*
Cc1cccc(N(C)C(=O)CN(C)S(=O)(=O)c2ccc3c(c2)c(=O)n(C)c(=O)n3C)c1	-2.3	-4.0	12.0	12.5*
COc1ccc(-n2cc(-c3ccccc3)c3c(NN4CCOCC4)ncnc32)cc1	0.2	-2.5	-1.2	-0.5
Cc1ccc(CNCC(=O)Nc2ccc(C)cc2Br)cc1	2.0	12.5	-9.7	11.8*
O=C(O)CC1(CC(=O)Nc2ccc(C(F)(F)F)cc2)CCCC1	-1.1	-35.7	5.1	9.5*
O=C(NCc1ccccc1)C(c1cccnc1)N(C(=O)c1ccccn1)c1ccc(F)cc1 (stereo not drawn)	-1.0	9.3	6.8	1.8
SMILES	MOR-DOR ag	HTR5A inv ctr	OPRM1-OPRD1 inv	HTR5A ag
Cc1cc(CNC(=O)COc2ccc(F)cc2)c2ccccc2n1	-1.3	-5.3	8.1	11.2*
Cc1ccccc1/C(N)=N/OC(=O)c1cccs1	8.7	-0.6	-58.6	11.6*
CSc1ncccc1C(=O)OCC(=O)NC(C)CCc1ccccc1 (stereo not drawn)	-3.2	-25.6	13.4	9.2
COc1ccccc1NS(=O)(=O)c1cccc(-n2c(O)c(C=Nc3ccccc3C(=O)O)c3ccccc3c2=O)c1	1.4	34.0	-7.2	13.8*
Cc1ccc(NC(=O)CN2CCN(c3ccccn3)CC2)cc1S(=O)(=O)N(C)C	3.4	-26.0	-16.8	9.4*
O=C1CCC[C@@H]2C[C@@]3(C[C@@H]4CCN1[C@H]24)Nc1cc(Cl)ccc1NC3=NC1CCCCC1	0.5	-17.1	-2.5	3.5

Assay outcomes: PubChem BioAssay, The Scripps Research Institute Molecular Screening Center
